The OligoGym collection

Biological target: METTL21D
Experiment: pooled miR-30 sensor sort-seq; sequence = guide strand
Conditions: shRNA
Note: reference of the scale not given here.

Sequence	sensor-assay potency score (higher = more potent)
TTAAACTCTGAAGACAAACTAA	-0.429
TATAGAACTACATTTGTAGTTA	0.621
TAGCACTGTACCATCCCGCTTC	0.175
TTGCAATTCCTCAAGATCGGTG	-0.436
TTGTAGTTATTCAAAAACCTTT	-1.15
TGAACTAAGTAACCTAAGCTGG	-0.584
TATACTGCTGTAGTCGTAGCAC	0.182
TTGGCTTGAACAGAACCAGTGA	0.803

Biological target: MET
Experiment: as above
Conditions: shRNA

Sequence	sensor-assay potency score (higher = more potent)
TTTCTTGCCATCATTGTCCAAC	-0.767
TGATCGAGAAACCACAACCTGC	-1.33
TATATTAAACACTTCCTTCTTT	0.147
TATTCTTGTGTGAAAAGTCTGA	0.132
TTGCTTTGTGCGAACACCCCGA	0.0698
TAGAATGACATTCTGGATGGGT	0.522
TATGTCAGCAGTATGATTGTGG	0.148
TTAAACACTTCCTTCTTTGTGG	0.061
TTCATTGAAATGCACAATCAGG	-0.957
TTGATATTGAGACAACACCAGC	-1.2
TTCTGTGAGAATACACTCCAGA	-0.115
TTGAGTTTGCAGACTTTCCAAA	-0.558

Biological target: MEX3D
Experiment: as above
Conditions: shRNA

Sequence	sensor-assay potency score (higher = more potent)
TTGACGCTTTTCTTGCGGCTGC	-0.68
TTGATCTTGCAGCCCTGGCGAC	-1.24
TGGTCGGCCAGCAGCGTCGGGG	-1.69
TTGACCGTGGAGCAGCCGCTGA	-1.71
TTGGCGTGGAAGTCGCTGTCGG	-0.234
TGATGTAGGTGTTTGTCTTGGC	0.554
TAGGTGTTTGTCTTGGCCCGCA	0.155
AGGAAGTCGAAGTCGAAGCCGA	-1.39
TTGCCGGAGCCGCTGTAGGGGC	-1.61
TTGATGTAGGTGTTTGTCTTGG	-0.318
TAGGTGTGCGTCCGCTGCTGGA	-1.39
AAGTCGAAGCCGAAGTCGCAGT	-0.692

Biological target: MFNG
Experiment: as above
Conditions: shRNA

Sequence	sensor-assay potency score (higher = more potent)
TTGCACTCAATGATATAGCCCA	-0.194
TTTGTCTGGGCTGTCGGTGAAG	-0.931
ATAGTTGTCATCGTCCACATGG	-0.521
TCGGTGAAGACAAATGTCTGTT	-0.485
TTGCGATTGATGCAGAAGCCAG	-1.46
AATGAAGACATCGTGTAGCTGT	0.421
TCACATAGTTGTCATCGTCCAC	-0.585
TAGTTGTCATCGTCCACATGGC	-0.357
